Rows were chosen to be rich in hits. Some 18% of all compounds tested hit in one or more screens of this group.
TDP1 block = qHTS Assay for Inhibitors of Tyrosyl-DNA Phosphodiesterase (TDP1) | Tyrosyl-DNA phosphodiesterase 1 (Homo sapiens), Q9NUW8 | recombinant TDP1, AlphaScreen DNA substrate cleavage | Potency, µM (top dose mostly 130 µM), for the others: at the top dose activity change, negative = inhibition, actives largely listed as inhibitors | 0.28% of 350,000 active | AID 485290, 2010; also: potency is read from the fitted curve at half-maximal effect; % is scaled to controls: 0 for no effect and ±100 for the full control effect; nearly all actives have a fitted effect of over 40% in size
Target sequence (Q9NUW8 whole entry, looked up): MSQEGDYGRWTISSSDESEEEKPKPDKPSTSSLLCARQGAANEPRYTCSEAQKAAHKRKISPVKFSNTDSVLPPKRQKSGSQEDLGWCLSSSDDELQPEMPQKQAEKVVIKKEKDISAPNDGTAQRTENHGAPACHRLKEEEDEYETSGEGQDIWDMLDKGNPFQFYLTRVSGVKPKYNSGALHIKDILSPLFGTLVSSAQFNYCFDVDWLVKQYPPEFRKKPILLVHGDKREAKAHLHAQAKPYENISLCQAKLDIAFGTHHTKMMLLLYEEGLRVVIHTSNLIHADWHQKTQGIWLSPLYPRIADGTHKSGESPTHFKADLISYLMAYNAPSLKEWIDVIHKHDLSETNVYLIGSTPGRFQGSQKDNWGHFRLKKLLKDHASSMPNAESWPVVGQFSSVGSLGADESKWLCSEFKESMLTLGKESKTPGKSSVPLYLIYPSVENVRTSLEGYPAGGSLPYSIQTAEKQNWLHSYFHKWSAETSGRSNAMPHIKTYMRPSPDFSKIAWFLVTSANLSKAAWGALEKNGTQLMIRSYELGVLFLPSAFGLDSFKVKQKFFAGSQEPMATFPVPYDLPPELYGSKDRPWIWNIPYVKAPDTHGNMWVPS
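Recombinant human Tdp1 (E. coli-expressed, 1 nM final) preincubated with compounds 15 min at room temperature, then 5'-biotin/3'-phosphotyrosine-FITC DNA substrate (15 nM final) added for 5 min. AlphaScreen beads (10 ug/ml final) added 10 min; cleavage lowers signal.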
HepG2 viability = qHTS for Inhibitors of TGF-b: Cytotox Counterscreen; HepG2 CAGA-GFP viability, ATP luminescence, 18 h; Potency, µM (series often up to 46.1 µM), without a hit: at the top dose activity change, negative = cytotoxicity, most hits filed as cytotoxic; 0.76% of 410,000 active; also: potency is read from the fitted curve at half-maximal effect
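HepG2 CAGA-GFP cells (1000/well, DMEM with 1% FBS) received compound, then TGF-beta at 500 pg/mL final, and were incubated 18 hours at 37 degrees C. Viability was read by CellTiter-Glo luminescence. Media-only wells were set as complete cell-killing and DMSO as no toxicity.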
TDP1 cell noCPT = qHTS for Inhibitors of human tyrosyl-DNA phosphodiesterase 1 (TDP1): qHTS in cells in absence of CPT | DT40 Tdp1-/- hTDP1 cells, no CPT, ATP luminescence, 48 h | Potency, µM (titrated, usually from 46.2 µM), for the others: at the highest dose activity change, negative = growth inhibition, usual class: inhibitors | 15% of 420,000 active; also: potency is read from the fitted curve at half-maximal effect; % is scaled to controls: 0 for no effect and ±100 for the full control effect; nearly all actives have a fitted effect of over 55% in size
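Growth of hTDP1-complemented DT40 Tdp1-knockout cells is measured by ATP luminescence after at least 48 hr compound exposure at 37 °C, with DMSO substituting for the 20 nM CPT used in the parallel screen.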
TGFb SMAD3 inh = qHTS for Inhibitors of TGF-b; HepG2 CAGA-GFP TGF-b/SMAD3 reporter, GFP fluorescence, 18 h; TGF-beta stimulated, 500 pg/mL final; Potency, µM (series often up to 46.1 µM), without a hit: at the highest dose activity, negative = inhibition, usual class: inhibitors; 1.2% of 410,000 active; AID 588855, 2011; also: potency is read from the fitted curve at half-maximal effect; % is scaled to controls: 0 for no effect and ±100 for the full control effect; nearly all actives have a fitted effect of over 65% in size
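GFP signal (ex488/em500-530) from TGF-beta-stimulated HEPG2 CAGA-GFP cells, 500 pg/mL final, 18 h at 37 degrees C in DMEM plus 1% FBS, normalized to unstimulated and DMSO-stimulated controls.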
IL1B secr inh = qHTS for Inhibitors of Inflammasome Signaling: IL-1-beta AlphaLISA Primary Screen; 4.7% of 360,000 active; THP-1 LPS/ATP IL-1B secretion, AlphaLISA, 16 h; active compounds read low; AID 743279, 2014; activity change, % at 57.5 µM; in the data active = activity change below about -50%; inconclusive = mostly about -30% to -49%; also: % is scaled to controls: 0 for no effect and ±100 for the full control effect
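Secreted IL-1B measured by AlphaLISA bead assay after 16 h compound exposure of THP-1 cells; compounds (final up to 57.5 uM) added 1 h before LPS (250 ng/mL) and ATP (1.25 mM) stimulation; lower signal means less secretion.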
TDP1 cell CPT = qHTS for Inhibitors of human tyrosyl-DNA phosphodiesterase 1 (TDP1): qHTS in cells in presence of CPT. chicken DT40 Tdp1-/-;hTDP1 cells + 20 nM CPT, ATP luminescence, 48 h. Potency, µM (highest dose often 46.2 µM), inactives show at the highest dose activity change, negative = growth inhibition, hits mostly inhibitors. 12% of 420,000 active; also: potency is read from the fitted curve at half-maximal effect; % is scaled to controls: 0 for no effect and ±100 for the full control effect; nearly all actives have a fitted effect of over 55% in size
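Chicken DT40 Tdp1-/- cells complemented with human TDP1, 400 cells/well, exposed to compounds plus 20 nM camptothecin for at least 48 h at 37 C; viability read as ATP content by CellTiter-Glo luminescence.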
* marks the source's active call; other numbers are inactive results; ? = inconclusive; . = no result given; [ ] = remark or other dose. Unless noted, calls follow the shape of the dose curve; as a rule, active = well fitted curve in the direction sought with a large enough effect; inconclusive = small, poorly fitted or top-dose-only effect, or another doubt; inactive = no such curve, though single readings can be large; an effect the other way counts as inactive or inconclusive.

SMILES | TDP1 block | HepG2 viability | TDP1 cell noCPT | TGFb SMAD3 inh | IL1B secr inh | TDP1 cell CPT
Cc1ccc(C)c(N(C)C(=O)C2CCN(c3ncnc4c3nc3n4CCCCC3)CC2)c1 | 2.5% | -22.8% | ? | ? | . | ?
COc1cccc(-n2cnc3c(sc4nc(N5CCOCC5)c5c(c43)CCCC5)c2=O)c1 | 8.9% | 11.9% | 18.4µM* | -6.9% | -54.4* | ?
O=C(CCc1ccccc1)NCC1(c2ccccc2)CCCC1 | . | -14.2% | ? | -1.4% | 23.2 | 10.6%
CC(=O)c1ccc(N2CCN(CC(=O)N(C3CC3)C3CCS(=O)(=O)C3)CC2)c(F)c1 (stereo not drawn) | 0.8% | 2.1% | 2.2% | 5.1% | 10.8 | -1.8%
O=C(NCCN1CCC(n2c(=O)[nH]c3ccccc32)CC1)c1cccc(F)c1 | . | . | -23.2% | . | -73.9* | -29.0%
CCC1(C)Cc2ccccc2-c2nc(NCCCO)[nH]c(=O)c21 (stereo not drawn) | . | -11.0% | 16.5% | -6.0% | -8.5 | -27.2%
O=C(NCc1ccc(Cl)cc1)C1(c2cccs2)CCOCC1 | -2.6% | -23.0% | ? | -24.4% | . | ?
Cc1cccc(N/N=C(\C(N)=O)C2=NC(C)(C)Cc3ccccc32)c1 | 9.3% | -22.6% | 25.9µM* | 0.0% | -13.6 | ?
O=C(O)c1ccc(OCCn2ccnc2)cc1 | 7.2% | -26.1% | -6.4% | 1.1% | 5.4 | -6.8%
CC(C)CCNC(=O)C(=O)NCc1ccccc1 | 1.4% | -21.8% | -4.3% | 0.0% | 23.8 | 9.8%
COc1ccccc1CN(C(=O)CCl)C(C(=O)NC1CCCCC1)c1ccncc1 (stereo not drawn) | -1.1% | 2.3% | 3.4% | -4.0% | 5.2 | 16.9%
Cc1nc(N=Nc2cc(S(=O)(=O)O)ccc2S(=O)(=O)O)c(COP(=O)(O)O)c(C=O)c1O | 5.01µM* | . | -15.2% | . | . | 6.7%
Cc1csc(NC(=O)c2cccc(Cn3nc(C)c(Br)c3C)c2)n1 | 4.4% | -19.0% | ? | ? | -15.7 | -27.0%
O=C(Nc1c[nH]c(=O)[nH]c1=O)c1ccc([N+](=O)[O-])cc1 | 3.5% | -15.6% | 10.8% | -15.4% | 15.1 | -0.7%
CC(=O)c1ccc(N2CCN(C(=O)/C=C/c3ccc(S(=O)(=O)N4CCOCC4)cc3)CC2)cc1 | 8.2% | 0.0% | 14.6µM* | 0.0% | 13.5 | 18.4µM*
C=CC(=O)OCCCCCCOC(=O)C=C | 2.5% | . | . | . | . | .
COc1ccccc1N1CCN(CC(O)COc2cc(C)cc(C)c2)CC1 (stereo not drawn) | . | -16.4% | ? | -2.1% | . | ?
CC1=C(C(=O)N(C(C)C)C(C)C)CC(CC(=O)NC2CCCCC2)C(=O)N1Cc1ccc(C(C)(C)C)cc1 (stereo not drawn) | . | 12.6µM* | 20.6µM* | ? | -30.0 | 14.6µM*
CC(C)(C)NS(=O)(=O)c1ccc(NC(=O)C(Sc2ccccc2)c2ccccc2)cc1 (stereo not drawn) | 3.4% | -28.3% | ? | ? | ? | ?
O=C(/C=C/c1ccco1)c1ccc(O)cc1 | -3.5% | . | . | . | . | .
COc1cc(C(=O)NC(=S)Nc2ccc3c(c2)OCO3)cc(OC)c1OC | -4.1% | -23.0% | -8.1% | -0.7% | -1.0 | -1.5%
COc1ccc(C2=N[C@H](c3ccccc3)CO2)cc1 | 6.1%[234 µM] | . | . | . | . | .
CC1(C(=O)Nc2ccc3c(c2)OCCO3)CCN1C(=O)CC1CCCC1 (stereo not drawn) | . | -1.2% | ? | 18.8% | -4.2 | ?
COc1ccc2[nH]c(C)c(C(=O)CN3CCc4cc(OC)c(OC)cc4C3)c2c1 | 1.0% | -36.7% | 18.4µM* | ? | -2.3 | 16.4µM*
O=C(/C=C/c1ccccc1)N1CCN(CCN2C(=O)c3cccc4cccc(c34)C2=O)CC1 | 4.7% | -17.2% | 7.31µM* | -5.2% | -24.9 | 7.31µM*
SMILES | TDP1 block | HepG2 viability | TDP1 cell noCPT | TGFb SMAD3 inh | IL1B secr inh | TDP1 cell CPT
COc1cc2nc(N3CCN(C(=O)C4CCCO4)CC3)nc(N)c2cc1OC (stereo not drawn) | -6.0% | -27.4% | -9.5% | -1.0% | -6.0 | -0.3%
CCN(C(=O)CSc1nnc(Nc2ccccc2)s1)C1CCS(=O)(=O)C1 (stereo not drawn) | 5.0% | -10.3% | 1.0% | -6.7% | 10.0 | -3.1%
C/C=C1\COC(C(=O)NCCN2CCOCC2)(C(F)(F)F)C=C1C=C(C)C (stereo not drawn) | 10.3% | -11.9% | . | -31.1% | . | .
CCc1nc2c(OCc3ccc(Cl)cc3Cl)cccn2c1N(C)C(C)=O | . | -45.7% | ? | ? | ? | ?
CC(C)n1nccc1N(Cc1ccc(Cl)cc1)S(=O)(=O)c1ccccc1 | . | -33.1% | ? | ? | -70.8* | -28.9%
COc1ccc(CCNC2=C(Cl)C(=O)N(CCc3ccccc3)C2=O)cc1OC | 0.9% | -20.6% | 20.6µM* | -2.6% | -0.2 | ?
O=C(NCc1ccc(Cl)cc1)C1CCCN1C(=O)Nc1ccccc1 (stereo not drawn) | . | -2.9% | -12.9% | 1.4% | -5.2 | -18.4%
Cc1cccc(-c2nc(CN3CCCC(C(=O)NC4CCC(C)CC4)C3)c(C)o2)c1 (stereo not drawn) | 4.8% | 5.6% | 18.4µM* | 4.0% | 1.3 | ?
CC(=O)NC1CC2CCCC(C1)N2C(=O)Nc1cccc(C(C)=O)c1 (stereo not drawn) | . | 24.5% | -0.4% | -5.3% | 1.4 | -4.8%
COc1cccc(C(=O)Nc2cccc(C(=O)OCc3cc(=O)n4c5c(sc4n3)CCCC5)c2)c1 | 3.8% | 0.4% | 18.4µM* | 8.4% | . | ?
O=C(C=Cc1ccccc1F)c1ccccc1 | . | -57.4% | ? | 11.2µM* | -65.2* | ?
Cn1cccc1-c1cc(C(=O)N/N=C/c2cc(Br)ccc2O)[nH]n1 | 79.4µM* | -21.0% | 4.11µM* | -0.9% | 111.3 | 5.8µM*
C[C@@H]1COC(=O)[C@H](NC(=O)OCC2c3ccccc3-c3ccccc32)C/C=C\C[C@@H](CC(=O)N(CCO)Cc2ccccc2)C(=O)N1 | -4.6% | -11.5% | 14.6µM* | 0.7% | 3.3 | 9.2µM*
O=C(C=Cc1cccc(Cl)c1)c1ccccc1 | . | 17.8µM* | 23.1µM* | ? | ? | 14.6µM*

Compound activity deposited in PubChem BioAssay by National Center for Advancing Translational Sciences (NCATS).
